# Measurements reported in the supplement of paper PMC3334620.
# Over roughly 33,000 sequences, “E-score (-0.5 to 0.5)” has its median near -0.013; the highest 2% begin near 0.3. Only a selection was taken, and the highest values are over-represented in it overall.
# Target: T1, Msn1 (UniProt P22148)
# T1 sequence: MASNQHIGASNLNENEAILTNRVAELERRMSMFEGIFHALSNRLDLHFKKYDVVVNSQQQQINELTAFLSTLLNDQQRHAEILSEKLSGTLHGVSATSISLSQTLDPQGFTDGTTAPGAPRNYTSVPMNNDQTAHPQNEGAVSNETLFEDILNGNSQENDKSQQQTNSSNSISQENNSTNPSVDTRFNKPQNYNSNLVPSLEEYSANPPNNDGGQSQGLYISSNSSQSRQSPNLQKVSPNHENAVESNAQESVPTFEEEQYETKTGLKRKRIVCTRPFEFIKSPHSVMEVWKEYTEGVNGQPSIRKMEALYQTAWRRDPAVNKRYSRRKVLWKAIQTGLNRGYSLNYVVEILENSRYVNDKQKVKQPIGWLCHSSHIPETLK
# Experiment: PBM E-score (8-mer binding enrichment) (E-score (-0.5 to 0.5)); higher = stronger / more preferred TF binding
# Details: protein concentration: 200 nM; construct: GST-full length
# Protocol: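 Universal 'all 10-mer' protein binding microarrays (Agilent AMADID 015681) probed with GST-tagged S. cerevisiae TFs (full-length or DBD) made by in vitro transcription/translation (PURExpress), about 100-200 nM. Bound TF was detected with fluorescent anti-GST. Each ungapped 8-mer (which stands for itself and its reverse complement) is scored by the PBM enrichment score (E-score), a modified Wilcoxon-Mann-Whitney statistic from -0.5 to +0.5, computed with the Universal PBM Analysis Suite. Scale: above 0.35 generally sequence-specific binding.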
row,Sequence,PBM E-score
1,AACATATA,0.0881
2,AAAAGTAC,0.366
3,ATGTAAAG,-0.0428
4,TACGGACA,0.44
5,CTAGTACA,0.308
6,GGATAGAC,-0.0706
7,AGCGTAGG,-0.267
8,CTAGGATA,-0.13
9,ACAAACAA,0.277
10,CACCGGTA,0.0943
11,ATCCGAAA,0.057
12,CCTGTCCA,0.156
13,CGAGAGTC,-0.131
14,GACATACC,0.4
15,ACGCAAGC,-0.0684
16,CCAGGTGC,-0.205
17,CGATATCG,0.0659
18,AAATTCGT,0.256
19,AGAAATAT,0.181
20,CCCGTCGC,-0.27
21,GAGGACCA,-0.184
22,GAGCTCGC,-0.0509
23,AGGTCGCG,0.0713
24,GAACCGCA,0.0554
25,GTAGTACA,0.167

row,Sequence,PBM E-score
1,AACGCTAA,-0.0499
2,GCGTCTAC,-0.0433
3,ACAAAAAA,0.225
4,GTTGGACA,0.437
5,AAAAATGA,0.143
6,AACGTTAA,0.137
7,AGCATACC,-0.0756
8,ATTTATAC,0.176
9,TTAGATAA,0.0312
10,GTGTCTCA,0.286
11,ACATTTCA,0.363
12,CTGTACCC,-0.0861
13,CTTGTCTA,0.324
14,CGATAAAG,0.119
15,CGTTGCAG,-0.0934
16,AGCACATC,-0.0251
17,GTGACTGA,0.0999
18,GGAACAAC,0.0504
19,CTGACATC,0.143
20,GTCAGACA,0.323
21,CCAAGAAG,-0.0807
22,CTTCGGTA,-0.0133
23,AGAGGACT,-0.21
24,CGAGGAGA,-0.141
25,AGTTGTGA,0.137

row,Sequence,PBM E-score
1,CAGTGTCC,0.348
2,ACAGACAA,0.44
3,AGGGACCA,-0.188
4,TATATGCA,0.102
5,AAGGACTG,-0.0408
6,GACAAGGA,0.311
7,CAGGTTGC,0.0156
8,ATGACAAT,0.365
9,ACAAACGA,0.331
10,ACAAGGAC,0.358
11,GCGGACCA,0.0483
12,ATACCCAA,0.195
13,GACATATA,0.448
14,TAAGACGA,-0.00272
15,GCACAGGA,0.0138
16,CGAGGTAG,-0.251
17,AAAAAATG,0.287
18,GACGGACC,-0.0404
19,CAATGTGG,0.111
20,ACATACTC,0.0584
21,ATCCCACA,-0.141
22,ACAAGTCA,0.0996
23,GGAGGGCC,-0.273
24,CTACACGC,-0.145
25,ACATTGTC,0.411

row,Sequence,PBM E-score
1,AATATGTC,0.478
2,ACATTTCT,0.204
3,GAAGTAGC,-0.206
4,ACGGGACC,-0.247
5,ATATTGTC,0.427
6,CACATAAC,0.0195
7,ATTATAAT,0.307
8,AATTAGTA,0.211
9,AATCCTTC,-0.0471
10,AAACTCTC,-0.0224
11,ATTTATAA,0.322
12,AAGTGTCG,0.126
13,CGTGTCTA,0.166
14,GGGGCTGA,-0.148
15,ATTACAAT,0.155
16,CACATTCA,-0.0795
17,ACATTTGG,0.177
18,AAGGGCAG,-0.102
19,AGTTTGTG,-0.0605
20,ATTAATTA,0.0938
21,GCCCTGCC,-0.296
22,CAGAATGA,0.0577
23,AGACATTA,0.429
24,TATACAAA,0.183
25,AGACAACA,0.248

row,Sequence,PBM E-score
1,GCAGGACC,-0.0863
2,GAATTGGC,-0.278
3,CCAAAGAG,-0.0341
4,CCAAATAC,-0.058
5,CGTACAAA,0.356
6,TGTGACAA,0.377
7,AGCAATTG,0.00301
8,CTTTGTGA,0.126
9,CCGTTGAA,0.00808
10,ATGACATC,0.349
11,CACACAAA,0.115
12,ACTAAAAA,0.309
13,CTTGGAGA,-0.00816
14,ACAAGACG,0.0049
15,GCGGTACA,0.0441
16,TAGCAGGA,0.0461
17,GCACATAC,-0.162
18,CCTTGTAC,0.183
19,ATGCCTGC,-0.145
20,CCCTCGAG,-0.11
21,ACGACAGG,0.0905
22,ATTGTTTG,0.202
23,TATGGAAA,0.071
24,GTTGTCTA,0.165
25,CGCTTGTA,0.211

row,Sequence,PBM E-score
1,CCACCCAG,-0.0137
2,CGATTGTC,0.348
3,TGGGGAAA,-0.0201
4,ATCACCAA,-0.0626
5,ACGTAGCG,-0.138
6,AGCCAATA,-0.113
7,ACATTAAG,0.32
8,ACAGTGCG,-0.181
9,AAAATTGT,0.357
10,TTCCTAAA,0.0739
11,ATCTGTCC,0.387
12,AATGGAGC,-0.132
13,ACATTGTG,0.207
14,CTTTTGAC,0.0513
15,CCAAATGG,0.169
16,CGCAATAA,0.212
17,AAAGTCCC,0.344
18,ACATACAG,0.167
19,AGAAAACA,0.108
20,CACTGCCG,0.0826
21,GCGGGATA,0.0848
22,GGAGACAA,0.32
23,CCGGACAA,0.452
24,CCATGAAG,0.0685
25,ACGAGCTG,0.0278

row,Sequence,PBM E-score
1,ATTGTGTC,0.314
2,ATCGTATG,0.0884
3,GGACCGGA,0.113
4,ACATATGC,-0.0219
5,GCAAATTA,-0.0115
6,CGCTATAC,-0.194
7,ATGCGACG,-0.249
8,ATAAAATC,0.0924
9,AATTGTGC,0.0159
10,TACATGAA,0.117
11,CTGAGAAG,-0.24
12,CTGTCGTA,-0.0467
13,GCCTTCCA,-0.367
14,AGGGACAT,0.488
15,CCAAATGA,0.05
16,CTGGGGTC,-0.217
17,GACAAGAC,0.311
18,GTGAGACA,0.315
19,CCCAGCAC,-0.148
20,GCAGCCCA,-0.0983
21,ATATGTTG,0.0727
22,GACAATAC,0.377
23,AACAAAAA,0.15
24,ACAGGGAC,0.324
